From PubChem BioAssay (NCI) come the findings set out here.

Test systems include SK-MEL-2 melanoma; EKVX NSCLC; UO-31 renal; TK-10 renal; ACHN renal; CAKI-1 renal; A498 renal; CCRF-CEM leukemia; MOLT-4 leukemia; SR leukemia; RPMI-8226 leukemia; OVCAR-8 ovarian; OVCAR-5 ovarian; OVCAR-4 ovarian; SK-OV-3 ovarian; IGROV1 ovarian; OVCAR-3 ovarian; HS 578T breast; NCI/ADR-RES ovarian.
What all share (assay): NCI-60 one-dose screen, 48 h (100 = growth as untreated, 0 = no growth, -100 = all killed)
Holding throughout (settings): 10 µM unless noted

This is part of a sample that, as a whole, favours compounds with a hit. Of some 83,000 tested, about 20% had one in any assay.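 Assay: single dose, 48 h. Readout: percent growth (0 = no net growth; negative = cell death). Active: <10.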 Unmarked numbers belong to inactive results. Activity calls are given as the source filed them.

On to `COc1ccc(-c2nc3ccc(-c4nnc(SCc5ccccc5)o4)cc3[nH]2)cc1`, for which the growth was 11% in the test on SK-MEL-2 melanoma; -0.06% (active) with EKVX NSCLC; -44.2% (active) in the test on UO-31 renal; -35.3% (active) in the test on TK-10 renal; -85.2% (active) in the test on ACHN renal; -77.1% (active) in the test on CAKI-1 renal. The growth in the test on A498 renal was -36.2% (active); in the test with CCRF-CEM leukemia, 13.9%; in the test on MOLT-4 leukemia it was 11.5%; with SR leukemia it was 6.93% (active); in the test on RPMI-8226 leukemia it was 7.16% (active); with OVCAR-8 ovarian, -36.8% (active). The growth is 46.8% in the test on OVCAR-5 ovarian; -57.7% (active) in the test with OVCAR-4 ovarian; 5.77% (active) with SK-OV-3 ovarian; -17.1% (active) in the test on IGROV1 ovarian; -33.1% (active) in the test on OVCAR-3 ovarian; -17.5% (active) with HS 578T breast. Besides, the growth with NCI/ADR-RES ovarian is -65.6% (active).
In the case of `CS(=O)(=O)c1ccc(-n2nc(C(=O)NCc3ccccc3)cc2-c2ccc(Cl)cc2)cc1`, the growth in the test on SK-MEL-2 melanoma was 92.9%; in the test with EKVX NSCLC, 68%; in the test on UO-31 renal, 56.5%; in the test with TK-10 renal, 104%; in the test on ACHN renal it was 91.3%; in the test on CAKI-1 renal it was 76.1%. In addition, the growth in the test on A498 renal was 124%; with CCRF-CEM leukemia, 58.6%; in the test on MOLT-4 leukemia, 59.4%; in the test with SR leukemia, 76.7%; in the test on RPMI-8226 leukemia it was 56.8%; with OVCAR-8 ovarian, 89.9%. Moreover, the growth was 105% in the test on OVCAR-5 ovarian; 71% with OVCAR-4 ovarian; 104% in the test on SK-OV-3 ovarian; 99.7% in the test on OVCAR-3 ovarian; 110% with HS 578T breast; 83.9% in the test on NCI/ADR-RES ovarian.
Take `O=C1NC(=NC23CC4CC(CC(C4)C2)C3)N/C1=C\c1ccc2ncccc2c1`: the growth is -5.99% (active) in the test on SK-MEL-2 melanoma; 9.7% (active) with EKVX NSCLC; 14.7% in the test on UO-31 renal; -22.9% (active) with TK-10 renal; 4.48% (active) in the test on ACHN renal; -61.1% (active) in the test on CAKI-1 renal. The growth was -31% (active) with A498 renal; -15% (active) in the test on CCRF-CEM leukemia; -13% (active) in the test on MOLT-4 leukemia; -31.1% (active) in the test on RPMI-8226 leukemia; 5.28% (active) in the test on OVCAR-8 ovarian; 45.7% in the test on OVCAR-5 ovarian. The growth with OVCAR-4 ovarian was -14.4% (active); in the test with SK-OV-3 ovarian, -57.4% (active); in the test with IGROV1 ovarian, 8.97% (active); with OVCAR-3 ovarian, -55.3% (active); with HS 578T breast, -15.3% (active); in the test on NCI/ADR-RES ovarian, -28.7% (active).
Regarding `CCCCNc1ccc2c3c(cccc13)C(=O)N(c1cccc(-c3nn(-c4ccccc4)cc3-c3nc4ccccc4s3)c1)C2=O`, the growth in the test on SK-MEL-2 melanoma is 98.1%; with EKVX NSCLC, 96.4%; with UO-31 renal it was 70.4%; in the test on TK-10 renal, 110%; in the test on ACHN renal, 96.3%; in the test on A498 renal, 131%. Besides, the growth in the test on CCRF-CEM leukemia is 105%; in the test on MOLT-4 leukemia it was 113%; in the test with SR leukemia it was 95.5%; in the test with OVCAR-8 ovarian it was 107%; in the test with OVCAR-5 ovarian, 104%; in the test on SK-OV-3 ovarian, 126%. The growth in the test with IGROV1 ovarian is 98.4%; with OVCAR-3 ovarian, 111%; in the test on HS 578T breast, 110%; with NCI/ADR-RES ovarian it was 98%.
`C[C@@H]1[C@H]2C[C@@H](C[C@H]1NCc1nc3ccccc3n1C1CCCCCC1)C2(C)C`: the growth is 70.6% with SK-MEL-2 melanoma; 68.3% with EKVX NSCLC; 44.4% in the test on UO-31 renal; 90.8% with TK-10 renal; 59.5% in the test with ACHN renal; 88.9% in the test with A498 renal. The growth in the test on CCRF-CEM leukemia was 58%; in the test on MOLT-4 leukemia it was 33.6%; in the test on SR leukemia it was 15.4%; in the test with RPMI-8226 leukemia, 27.6%; in the test on OVCAR-8 ovarian, 75.1%; in the test with OVCAR-5 ovarian it was 85.9%. Further, the growth in the test with OVCAR-4 ovarian was 72.4%; in the test on SK-OV-3 ovarian it was 90.4%; with IGROV1 ovarian it was 75.8%; in the test with OVCAR-3 ovarian it was 64.5%; in the test with HS 578T breast, 80.2%; in the test on NCI/ADR-RES ovarian, 25.9%.
Turning to `COc1cc(/C=C/C(=O)c2ccc(S(=O)(=O)NCCNc3nc(N(C)C)nc(N4CCOCC4)n3)cc2)cc(OC)c1OC`, the growth with SK-MEL-2 melanoma was 81.4%; in the test with EKVX NSCLC, 36.3%; in the test on UO-31 renal it was 12.8%; in the test with TK-10 renal it was 13.5%; in the test on ACHN renal, -100% (active); in the test with CAKI-1 renal it was 39.4%. Also, the growth with A498 renal was 51.9%; with CCRF-CEM leukemia it was -27.9% (active); in the test with MOLT-4 leukemia, -40.2% (active); in the test on SR leukemia, -28.2% (active); in the test with RPMI-8226 leukemia, -14.5% (active); in the test on OVCAR-8 ovarian, -49.5% (active). The growth was -33.1% (active) in the test with OVCAR-5 ovarian; 8.16% (active) in the test with OVCAR-4 ovarian; 60.3% in the test with SK-OV-3 ovarian; -55% (active) with IGROV1 ovarian; -42.2% (active) with OVCAR-3 ovarian; 19.9% with HS 578T breast. In the test with NCI/ADR-RES ovarian, the growth is -39.1% (active).
Consider `Cn1cc(-c2cc(N)n3nc(-c4c[nH]c5ccccc45)cc3n2)c2cc(Cl)ccc21`, for which the growth in the test on SK-MEL-2 melanoma was -64.6% (active); in the test on EKVX NSCLC, -77% (active); with UO-31 renal, -80.1% (active); in the test with TK-10 renal, -90.2% (active); in the test with ACHN renal, -75.6% (active); in the test on CAKI-1 renal, -63.6% (active). The growth in the test on A498 renal was -59.1% (active); with CCRF-CEM leukemia, -16.2% (active); in the test on MOLT-4 leukemia it was 6.43% (active); in the test with SR leukemia, 20%; in the test with RPMI-8226 leukemia, -7.08% (active); in the test on OVCAR-8 ovarian it was -63.7% (active). Besides, the growth in the test on OVCAR-5 ovarian is -65.9% (active); in the test on OVCAR-4 ovarian it was -29.3% (active); with SK-OV-3 ovarian, -61.4% (active); in the test with IGROV1 ovarian, -65.5% (active); with OVCAR-3 ovarian, -52.5% (active); in the test on HS 578T breast, -21.2% (active). The growth in the test on NCI/ADR-RES ovarian is -12.8% (active).
For the molecule `Cc1ccc2nc(COc3ccc(C(=O)NNC(=O)Nc4ccc(Cl)c(C(F)(F)F)c4)cc3)[nH]c2c1`, the growth in the test on SK-MEL-2 melanoma is 98.4%; in the test with EKVX NSCLC, 77.3%; in the test on TK-10 renal it was 110%; in the test on ACHN renal, 89.7%; in the test with CAKI-1 renal it was 73.2%; in the test with A498 renal, 116%. Further, the growth with CCRF-CEM leukemia was 41.6%; in the test with MOLT-4 leukemia, 75.5%; in the test on SR leukemia, 16.8%; in the test with RPMI-8226 leukemia, 59.5%; in the test with OVCAR-8 ovarian, 10.7%; in the test on OVCAR-5 ovarian, 66.9%. The growth in the test with OVCAR-4 ovarian is 74%; in the test on SK-OV-3 ovarian, 70.9%; in the test on IGROV1 ovarian, 52.2%; in the test on OVCAR-3 ovarian, 28.9%; in the test on HS 578T breast, 39.7%; with NCI/ADR-RES ovarian it was 95.8%.
